According to PubChem BioAssay (EPA / NIEHS):
Calls of active or inactive are those of the source. The calls were made as follows: active = hit-call score of the fitted dose curve at least 0.9, where 1 is the maximum; inactive = score below 0.9.

Tests used:
Details in all cases: mRNA level, 48 h; actives raise or lower the signal
[1] = read-out: Insulin Like Growth Factor 1 (IGF1), IGF1 (gene 3479); experiment: LTEA_HepaRG_IGF1: Life Technologies and Expression Analysis (LTEA) Assay for Insulin Like Growth Factor 1 (IGF1) using HepaRG (AID 2283506)
Outline: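 Differentiated human HepaRG cells were dosed for 48 h in serum-free induction medium with 0.5% DMSO, eight half-log concentrations up to 100 uM, in duplicate. IGF1 mRNA was quantified by qRT-PCR normalized to ACTB, GAPDH, POLR2A; bidirectional fitting versus DMSO.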

[2] = read-out: Intercellular Adhesion Molecule 1 (ICAM1), ICAM1 (gene 3383); experiment: LTEA_HepaRG_ICAM1: Life Technologies and Expression Analysis (LTEA) Assay for Intercellular Adhesion Molecule 1 (ICAM1) using HepaRG (AID 2283507)
Outline: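 HepaRG, 48 h exposure, 8-pt half-log series from 100 uM, 0.5% DMSO vehicle, duplicates. Readout: TaqMan qRT-PCR mRNA, housekeeping-normalized (ACTB/GAPDH/POLR2A). Bidirectional curve fit vs DMSO baseline.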

[3] = read-out: Insulin-like growth factor-binding protein 1 (IGFBP1), IGFBP1 (gene 3484); experiment: LTEA_HepaRG_IGFBP1: Life Technologies and Expression Analysis (LTEA) Assay for Insulin-like growth factor-binding protein 1 (IGFBP1) using HepaRG (AID 2283508)
Outline: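 qRT-PCR mRNA read-out (TaqMan, Fluidigm array), normalised to three housekeeping genes; HepaRG cells, 48 h exposure, 8-pt half-log series from 100 uM, 0.5% DMSO vehicle; bidirectional curve fit vs DMSO baseline.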

[4] = read-out: Interleukin 6 Receptor (IL6R), IL6R (gene 3570); experiment: LTEA_HepaRG_IL6R: Life Technologies and Expression Analysis (LTEA) Assay for Interleukin 6 Receptor (IL6R) using HepaRG (AID 2283510)
Outline: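 Differentiated human HepaRG cells, plated 48 h then switched to serum-free induction medium, were dosed in duplicate for 48 h at eight half-log concentrations up to 100 uM in 0.5% DMSO. IL6R mRNA quantified by qRT-PCR, normalized to ACTB/GAPDH/POLR2A; bidirectional fit versus DMSO.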

[5] = read-out: Potassium channel subfamily K member 1 (KCNK1), KCNK1 (gene 3775); experiment: LTEA_HepaRG_KCNK1: Life Technologies and Expression Analysis (LTEA) Assay for Potassium channel subfamily K member 1 (KCNK1) using HepaRG (AID 2283511)
Outline: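 Differentiated human HepaRG cells in serum-free induction medium were exposed in duplicate for 48 h to 8 half-log concentrations up to 100 uM in 0.5% DMSO. KCNK1 mRNA was measured by TaqMan qRT-PCR, normalized to ACTB, GAPDH and POLR2A, and fitted bidirectionally versus DMSO.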

[6] = read-out: Keratin 19 (KRT19), KRT19 (gene 3880); experiment: LTEA_HepaRG_KRT19: Life Technologies and Expression Analysis (LTEA) Assay for Keratin 19 (KRT19) using HepaRG (AID 2283512)
Outline: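 HepaRG, 48 h chemical exposure, 8-pt half-log CRC from 100 uM, 0.5% DMSO vehicle, duplicates. Readout: TaqMan qRT-PCR of KRT19 mRNA, housekeeping-normalized (ACTB/GAPDH/POLR2A). Bidirectional fit vs DMSO baseline.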

[7] = read-out: JUN Transcription Factor, JUN (gene 3725); experiment: LTEA_HepaRG_JUN: Life Technologies and Expression Analysis (LTEA) Assay for JUN Transcription Factor using HepaRG (AID 2283513)
Outline: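 Differentiated HepaRG cells were exposed to chemicals for 48 h in serum-free induction medium, 8 concentrations from 100 uM in half-log steps, 0.5% DMSO vehicle, in duplicate. JUN mRNA was quantified by TaqMan qRT-PCR, normalized to ACTB, GAPDH, POLR2A.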

[8] = read-out: Lipase C (LIPC), LIPC (gene 3990); experiment: LTEA_HepaRG_LIPC: Life Technologies and Expression Analysis (LTEA) Assay for Lipase C (LIPC) using HepaRG (AID 2283514)
Outline: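 Differentiated human HepaRG cells in serum-free induction medium were exposed in duplicate for 48 h to eight concentrations (top 100 uM, half-log steps, 0.5% DMSO). LIPC mRNA was quantified by TaqMan qRT-PCR, normalized to ACTB, GAPDH and POLR2A, with bidirectional fitting versus DMSO.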

[9] = read-out: Lipoprotein lipase (LPL), LPL (gene 4023); experiment: LTEA_HepaRG_LPL: Life Technologies and Expression Analysis (LTEA) Assay for Lipoprotein lipase (LPL) using HepaRG (AID 2283515)
Outline: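 Differentiated human HepaRG cells in serum-free induction medium were exposed in duplicate for 48 h to eight half-log concentrations (top 100 uM) in 0.5% DMSO. LPL mRNA was quantified by TaqMan qRT-PCR, normalized to ACTB, GAPDH and POLR2A.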

[10] = read-out: MicroRNA 122 (MIR122), gene 406906; experiment: LTEA_HepaRG_MIR122: Life Technologies and Expression Analysis (LTEA) Assay for MicroRNA 122 (MIR122) using HepaRG (AID 2283516); also: the transcript read is the microRNA miR-122
Outline: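 Differentiated human HepaRG cells were exposed 48 h in serum-free induction medium to eight half-log concentrations (top 100 uM, 0.5% DMSO). Transcript level was measured by TaqMan qRT-PCR, normalized to ACTB, GAPDH and POLR2A, and fitted bidirectionally versus DMSO.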

[11] = read-out: matrix metalloproteinase-10 (MMP10), MMP10 (gene 4319); experiment: LTEA_HepaRG_MMP10: Life Technologies and Expression Analysis (LTEA) Assay for matrix metalloproteinase-10 (MMP10) using HepaRG (AID 2283517)
Outline: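 HepaRG, collagen I, ~100,000 cells/well; serum-free induction medium; 48 h exposure, duplicate, 8-pt half-log to 100 uM, 0.5% DMSO. Readout: TaqMan qRT-PCR, normalized to ACTB/GAPDH/POLR2A; bidirectional fit vs DMSO.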

MYC, MYC (gene 4609) = experiment: LTEA_HepaRG_MYC: Life Technologies and Expression Analysis (LTEA) Assay for MYC using HepaRG (AID 2283518)
Outline: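 qRT-PCR read-out of MYC transcript (Fluidigm TaqMan, housekeeping-normalized) after 48 h chemical exposure of HepaRG cells; eight concentrations, top 100 uM, half-log steps. Bidirectional curve fitting against 0.5% DMSO vehicle baseline.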

[12] = read-out: Paternally Expressed 10 (PEG10), PEG10 (gene 23089); experiment: LTEA_HepaRG_PEG10: Life Technologies and Expression Analysis (LTEA) Assay for Paternally Expressed 10 (PEG10) using HepaRG (AID 2283520)
Outline: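 Differentiated HepaRG cells, plated 48 h then switched to serum-free induction medium, were exposed in duplicate for 48 h to eight half-log concentrations topping at 100 uM in 0.5% DMSO. PEG10 mRNA was quantified by TaqMan qRT-PCR, normalised to ACTB, GAPDH and POLR2A.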

[13] = read-out: Protein phosphatase 2A (PPP2R4), PTPA (gene 5524); experiment: LTEA_HepaRG_PPP2R4: Life Technologies and Expression Analysis (LTEA) Assay for Protein phosphatase 2A (PPP2R4) using HepaRG (AID 2283522)
Outline: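 Differentiated HepaRG cells in serum-free induction medium were exposed in duplicate for 48 h to eight concentrations, top 100 uM with half-log dilutions, in 0.5% DMSO. PPP2R4 mRNA was quantified by TaqMan qRT-PCR, normalized to ACTB, GAPDH and POLR2A.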

[14] = read-out: Phosphatase and tensin (PTEN), PTEN (gene 5728); experiment: LTEA_HepaRG_PTEN: Life Technologies and Expression Analysis (LTEA) Assay for Phosphatase and tensin (PTEN) using HepaRG (AID 2283523)
Outline: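 Differentiated human HepaRG cells, plated 48 h then switched to serum-free induction medium, were exposed in duplicate for 48 h to eight half-log concentrations up to 100 uM in 0.5% DMSO. PTEN mRNA measured by TaqMan qRT-PCR, normalized to ACTB/GAPDH/POLR2A, bidirectional fit versus DMSO.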

[15] = read-out: solute carrier (SLC22A1), SLC22A1 (gene 6580); experiment: LTEA_HepaRG_SLC22A1: Life Technologies and Expression Analysis (LTEA) Assay for solute carrier (SLC22A1) using HepaRG (AID 2283524)
Outline: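 Human HepaRG cells were plated 48 h, switched to serum-free induction medium, then exposed in duplicate for 48 h to 8-point half-log series from 100 uM in 0.5% DMSO. SLC22A1 mRNA measured by qRT-PCR, normalized to ACTB/GAPDH/POLR2A, fitted bidirectionally versus DMSO.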

[16] = read-out: Interleukin 6 (IL6), IL6 (gene 3569); experiment: LTEA_HepaRG_IL6: Life Technologies and Expression Analysis (LTEA) Assay for Interleukin 6 (IL6) using HepaRG (AID 2283509)
Outline: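 Differentiated human HepaRG cells, plated 48 h then switched to serum-free induction medium, were exposed in duplicate for 48 h to eight half-log concentrations up to 100 uM in 0.5% DMSO. IL6 mRNA measured by qRT-PCR, normalized to ACTB/GAPDH/POLR2A.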

[17] = read-out: Nuclear factor NF-kappa-B p105 subunit (Homo sapiens) (UniProt P19838); experiment: LTEA_HepaRG_NFKB1: Life Technologies and Expression Analysis (LTEA) Assay for Nuclear Factor Kappa B Subunit 1 (NFKB1) using HepaRG (AID 2283521);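 also: TaqMan qRT-PCR transcript normalised to ACTB GAPDH and POLR2A housekeeping genes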
Outline: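 Differentiated human HepaRG cells were exposed for 48 h in serum-free induction medium to eight concentrations (top 100 uM, half-log steps, 0.5% DMSO), in duplicate. NFKB1 mRNA was measured by TaqMan qRT-PCR, normalized to ACTB/GAPDH/POLR2A, and fitted bidirectionally against DMSO.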

[18] = read-out: matrix metalloproteinase-3 (MMP3), MMP3 (gene 4314); experiment: LTEA_HepaRG_MMP3: Life Technologies and Expression Analysis (LTEA) Assay for matrix metalloproteinase-3 (MMP3) using HepaRG (AID 2283519)
Outline: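 Differentiated human HepaRG cells, plated 48 h on collagen I, were exposed in duplicate for 48 h in serum-free induction medium to eight half-log concentrations up to 100 uM in 0.5% DMSO. MMP3 mRNA was quantified by TaqMan qRT-PCR, normalised to ACTB, GAPDH and POLR2A.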

Measured: AC50

Nuclear factor NF-kappa-B p105 subunit (Homo sapiens), sequence (P19838 whole entry, looked up): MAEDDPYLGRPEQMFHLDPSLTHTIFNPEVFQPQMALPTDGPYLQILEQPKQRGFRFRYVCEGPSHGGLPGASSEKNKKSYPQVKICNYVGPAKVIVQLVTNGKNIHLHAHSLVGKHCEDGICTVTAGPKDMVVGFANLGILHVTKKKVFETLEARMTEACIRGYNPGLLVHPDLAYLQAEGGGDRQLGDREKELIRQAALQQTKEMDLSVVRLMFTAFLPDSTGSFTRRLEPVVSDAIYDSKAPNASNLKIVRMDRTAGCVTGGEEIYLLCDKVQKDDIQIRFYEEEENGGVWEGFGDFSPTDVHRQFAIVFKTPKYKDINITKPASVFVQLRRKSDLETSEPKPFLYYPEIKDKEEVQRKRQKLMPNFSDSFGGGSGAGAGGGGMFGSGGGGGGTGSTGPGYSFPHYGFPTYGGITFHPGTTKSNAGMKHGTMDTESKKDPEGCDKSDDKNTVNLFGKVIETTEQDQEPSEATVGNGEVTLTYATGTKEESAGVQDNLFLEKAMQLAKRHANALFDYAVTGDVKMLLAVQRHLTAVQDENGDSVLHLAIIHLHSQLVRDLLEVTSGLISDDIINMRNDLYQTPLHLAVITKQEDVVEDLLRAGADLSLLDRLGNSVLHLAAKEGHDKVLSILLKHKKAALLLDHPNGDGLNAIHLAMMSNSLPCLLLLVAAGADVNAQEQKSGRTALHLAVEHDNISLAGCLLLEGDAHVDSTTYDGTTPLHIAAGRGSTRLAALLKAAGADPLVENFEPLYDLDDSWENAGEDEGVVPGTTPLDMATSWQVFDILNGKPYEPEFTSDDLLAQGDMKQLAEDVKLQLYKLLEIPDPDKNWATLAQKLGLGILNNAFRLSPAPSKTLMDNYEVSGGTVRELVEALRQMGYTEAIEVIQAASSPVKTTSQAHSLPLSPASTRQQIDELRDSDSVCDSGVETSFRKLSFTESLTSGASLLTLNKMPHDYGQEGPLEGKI

Cc1[nH]cnc1C[C@H]1CCc2c(C)c3ccccc3n2C1=O
active: [1] 17.8 µM | [2] 35.9 µM | [3] 37.2 µM | [4] 79.3 µM | [5] 58.7 µM | [6] 11.5 µM | [7] 44.5 µM | [8] 27.7 µM | [9] 79 µM | [10] 14.1 µM | [11] 70.1 µM | MYC, MYC (gene 4609) 31.4 µM | [12] 20.8 µM | [13] 73.1 µM | [14] 79.3 µM | [15] 29 µM

CC(C)CCO
inactive: [1] | [2] | [3] | [16] | [5] | [6] | [7] | [8] | [10] | [11] | MYC, MYC (gene 4609) | [12] | [17] | [13] | [14] | [15]

COCCOCCOCCOC
inactive: [1] | [2] | [3] | [16] | [5] | [6] | [7] | [8] | [9] | [10] | [11] | MYC, MYC (gene 4609) | [12] | [17] | [13] | [14] | [15]

CC(C)CCCCCCOC(=O)c1ccc(C(=O)OCCCCCCC(C)C)c(C(=O)OCCCCCCC(C)C)c1
inactive: [1] | [2] | [3] | [5] | [6] | [7] | [8] | [9] | [10] | [11] | MYC, MYC (gene 4609) | [18] | [12] | [13] | [14] | [15]

O=C(O)CC(O)C(=O)O (configuration not stated)
inactive: [1] | [2] | [3] | [4] | [5] | [6] | [7] | [8] | [10] | [11] | MYC, MYC (gene 4609) | [12] | [13] | [14] | [15]

Nc1ccc(Nc2ccccc2)cc1
active: [1] 50 µM | [6] 50 µM | [8] 83.4 µM | [12] 79.9 µM
inactive: [2] | [3] | [5] | [7] | [9] | [10] | [11] | MYC, MYC (gene 4609) | [18] | [17] | [13] | [14] | [15]

CCCC(=O)OCC
inactive: [1] | [2] | [3] | [5] | [6] | [7] | [8] | [9] | [10] | [11] | MYC, MYC (gene 4609) | [12] | [13] | [14] | [15]
